The results in this text go back to PubChem BioAssay AID449746 (Sanford-Burnham Center for Chemical Genomics, 2010).

The structures appear in SMILES notation. Among all 2,000 compounds or so, about 680 (34%) were called active. Rule as the data show it: active = inhibition mostly above about 28% (no sharp cut-off); inactive = mostly below about 22%. Not all results are given here.

The nature of this assay: PMA/ionomycin-induced NF-kB reporter inhibitors, 697 retest, confirmation, B-cell NF-kB inhibitor project, cell-based, luminescence, single concentration (AID 449746). Particulars: 697 B-cell NF-kB luciferase, 16 h, at 4 µM, stronger effect = higher value.
As a reminder, the inhibition is the relative decrease from the control value, in per cent. In the case of `CCCCCCCCCCCCn1ccc(=N)cc1`, the inhibition is 50% (active).
